# In ChEMBL document CHEMBL1857833, “Screening and optimization of specific chemical series against human African Trypanosomiasis (HAT)”:
# The whole screen tested about 4,400 compounds, of which about 390 (8.9%) showed an effect of 50% or more. Shown is part of a subset that was picked to be rich in strong results.
# System: Trypanosoma brucei
# Assay: DNDI: Inhibition of Human African Trypanosomiasis, SBRI 427, in vitro at 2 ug.mL-1
# Type: functional
row,Structure (SMILES),% inhibition [%]
1,O/N=C(\NCc1c(F)cccc1F)c1cccnc1Oc1c(F)c(F)cc(F)c1F,2
2,COc1cc(-c2nc(CN3CCC4CCCCC4C3)co2)cc(OC)c1OC (configuration not stated),-10
3,COc1ccc(Oc2nc(C)ccc2/C(=N/O)NC2CCCC2)cc1,101
4,CCCC(CCC)NCc1coc(-c2ccc(O)cc2)n1,14
5,COc1cc(C)ccc1Oc1ncccc1/C(=N/O)NCc1ccccn1,-7
6,Cc1ccc(/C(=N/O)N(C)c2ccccc2)c(Oc2ccc(Cl)cc2)n1,22
7,Cc1cc(C)cc(Oc2ccc(/C(=N/O)N3CCCCC3)cn2)c1,6
8,O=Cc1nccn1Cc1coc(-c2ccc(Br)cc2)n1,11
9,O/N=C(\NCc1ccccc1)c1ccnc(Oc2ccc(F)c(Cl)c2)c1,24
10,N/C(=N\O)c1ccnc(Oc2cccc3c2CCCC3)c1,7
11,Clc1ccc(-c2nc(CN3CCN(c4ncccn4)CC3)co2)c(Cl)c1,58
12,CCCCCCC(C)NCc1coc(-c2cccc(C)c2)n1 (configuration not stated),0
13,COc1ccccc1CN/C(=N\O)c1ccc(C)nc1Oc1ccc(C)cc1OC,11
14,COC[C@H]1CCCN1Cc1coc(-c2ccc(C)cc2)n1,-9
15,Cc1ccc(/C(=N/O)NC(C)C)c(Oc2cccc3ccc(C)nc23)n1,31
16,COCC(C)N/C(=N\O)c1ccnc(Oc2ccc(F)c(Cl)c2)c1 (configuration not stated),99
17,COc1ccc(-c2nc(CN3CCc4ccccc4C3)co2)cc1,-8
18,CCCCN(CCC#N)Cc1coc(-c2ccc(C)cc2)n1,-2
19,Cc1cc(Oc2ccc(/C(=N/O)NCc3ccccc3)cn2)cc(C(C)C)c1,14
20,COc1cc(-c2nc(CN3CCCCC3C)co2)cc(OC)c1OC (configuration not stated),-4
21,Cc1ccc(/C(=N/O)N(C)c2ccccc2)c(Oc2cccc(F)c2)n1,86
22,COc1ccc(Oc2nc(C)ccc2/C(=N/O)NCC2CCCCC2)cc1,24
23,CC(C)(C)CNCc1coc(-c2ccc(C(C)(C)C)cc2)n1,99

row,Structure (SMILES),% inhibition [%]
1,C#CCNCc1coc(-c2ccc(Cl)cc2Cl)n1,3
2,O/N=C(\NC1CCCCC1)c1cccnc1Oc1ccc2ccccc2c1,99
3,CCOc1cccc(-c2nc(CN(C)CC#N)co2)c1,15
4,CCC(C)(C)N/C(=N\O)c1ccc(C)nc1Oc1ccc(Cl)cc1,-12
5,Cc1ccc(/C(=N/O)N2CCC(N(C)C)C2)c(Oc2ccc3ccccc3c2)n1 (configuration not stated),20
6,CSc1ccc(Oc2nc(C)ccc2/C(=N/O)NCC(C)(C)C)cc1,-6
7,CC1CC(N/C(=N\O)c2cccnc2Oc2cc(Cl)ccc2Cl)CC(C)(C)C1 (configuration not stated),99
8,CCC(CC)N/C(=N\O)c1ccc(C)nc1Oc1ccc(C)cc1C,34
9,CCOc1ccc(Oc2nc(C)ccc2/C(=N/O)N2CC(C)CC(C)C2)cc1 (configuration not stated),8
10,COc1cc(CNCc2coc(-c3ccccc3Br)n2)cc(OC)c1OC,-33
11,CCCCCC(C)NCc1coc(-c2ccc(OC)cc2)n1 (configuration not stated),23
12,CCOc1ccccc1-c1nc(CN(CCC#N)C2CCCCC2)co1,-4
13,CC(C)c1ccc(COc2ncccc2/C(=N/O)NC2CCCC2)cc1,21
14,CC1CC(NCc2coc(-c3ccc(C(F)(F)F)cc3)n2)CC(C)(C)C1 (configuration not stated),98
15,Cc1ccc(/C(=N/O)NCCC2CCCN2C)c(OCc2ccccc2)n1 (configuration not stated),22
16,CN1CCCC1CCNCc1coc(-c2ccc(Br)cc2)n1 (configuration not stated),97
17,Cc1cn(/C(=N\O)c2cccnc2Oc2c(F)cccc2F)cn1,-7
18,Cc1cccc(-c2nc(CN(Cc3ccccn3)Cc3ccccn3)co2)c1,63
19,CCOc1cccc(-c2nc(Cn3cc(C)nc3CC)co2)c1,7
20,COC(=O)C1CCN(Cc2coc(-c3ccc(O)cc3)n2)CC1,-3
21,O/N=C(/c1ccc(Oc2cccc3cccnc23)nc1)N1CCN(c2ccccc2)CC1,-27
22,CCOc1ccccc1CN/C(=N\O)c1cccnc1Oc1ccc(Cl)cc1,87
23,CC(C)(C)COc1ncccc1/C(=N/O)N1CCCCCC1,8

row,Structure (SMILES),% inhibition [%]
1,Cc1ccccc1-c1nc(CNCc2ccccn2)co1,15
2,CC(C)c1cccc(Oc2cc(/C(=N/O)N3CCC4CCCCC4C3)ccn2)c1 (configuration not stated),9
3,CC1CCN(/C(=N\O)c2ccc(Oc3c(F)c(F)cc(F)c3F)nc2)CC1,9
4,COc1ccc(Oc2ncccc2/C(=N/O)NCCN2CCOCC2)cc1,-10
5,CC1CC(N/C(=N\O)c2cccnc2Oc2ccc(F)c(Cl)c2)CC(C)(C)C1 (configuration not stated),100
6,O/N=C(\NCc1ccccc1)c1cccnc1Oc1c(F)cccc1F,3
7,Fc1ccc(-c2nc(CN3CCN(c4cccc(Cl)c4)CC3)co2)cc1,-16
8,CC1CCC(C)N1/C(=N\O)c1cccnc1Oc1ccc(-n2cncn2)cc1 (configuration not stated),9
9,CCOc1ccccc1CN/C(=N\O)c1cccnc1OCC(C)C,3
10,CC1CC(C)CN(/C(=N\O)c2ccc(Oc3ccc4ccccc4c3)nc2)C1 (configuration not stated),-15
11,COc1ccc(CN/C(=N\O)c2ccc(Oc3cc(C)cc(C(C)C)c3)nc2)cc1,28
12,O/N=C(\NCC1CCCCC1)c1cccnc1Oc1ccc(Cl)cc1,98
13,O/N=C(\NCC1CCCCC1)c1ccc(Oc2ccc(F)cc2)nc1,28
14,Cc1ccc(Oc2cc(/C(=N/O)NCc3ccccc3C)ccn2)c(C)c1,42
15,CCCCC(CC)CNCc1coc(-c2ccc(Br)cc2)n1 (configuration not stated),-12
16,Fc1cccc(-c2nc(CN3CCC4CCCCC4C3)co2)c1 (configuration not stated),0
17,CC(C)(C)CN/C(=N\O)c1cccnc1Oc1c(F)cccc1F,100
18,COCCN/C(=N\O)c1ccc(Oc2cc(C)cc(C(C)C)c2)nc1,17
19,Fc1ccc(-c2nc(CNCc3ccncc3)co2)cc1,-3
20,Cc1cc(C)cc(Oc2ccc(/C(N)=N/O)cn2)c1,11
21,COc1cc(C)ccc1Oc1nc(C)ccc1/C(=N/O)NCC1CCCO1 (configuration not stated),15
